From PubChem BioAssay (NCI)
About 79,000 compounds went through this panel and 15% of them were active in at least one assay; those are over-represented in the sample as a whole. The source made the active and inactive calls. Cut-off read from the data, not from the text of the source: active = growth inhibition above about 70%; inactive = the rest.

Key:
[1] = NCI Yeast Anticancer Drug Screen. Data for the wt1 strain (AID 149);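 note: 0% = growth of vehicle-treated wt1 cultures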; conditions: S. cerevisiae wt1 strain (SPY 50644) growth inhibition, active compounds read high
Method in brief: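 The wt1 strain was treated with compounds, and growth was compared with vehicle-treated cultures to give inhibition.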

[2] = NCI Yeast Anticancer Drug Screen. Data for the rad50EPP+ strain (AID 151);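 note: 0% = growth of vehicle-treated control cultures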; conditions: S. cerevisiae rad50 mutant strain, active compounds read high
Method in brief: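 Genetically defined yeast (rad50EPP+, DNA damage repair alteration) is grown with compound, and inhibition of growth is expressed relative to vehicle-treated controls.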

[3] = NCI Yeast Anticancer Drug Screen. Data for the mgt1 strain (AID 153); conditions: S. cerevisiae mgt1 mutant growth inhibition, active compounds read high
Method in brief: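 In the mgt1 strain, test compounds were added and growth inhibition was determined relative to vehicle-treated controls.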

[4] = NCI Yeast Anticancer Drug Screen. Data for the rad50 strain (AID 155);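 note: 0% = growth of vehicle-only cultures of the same strain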; conditions: S. cerevisiae rad50 strain growth inhibition, active compounds read high
Method in brief: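 Cells are treated with compound, grown, and their growth is then scored against vehicle-only cultures of the same repair-deficient yeast strain.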

[5] = NCI Yeast Anticancer Drug Screen. Data for the mec2-1 strain (AID 157); conditions: S. cerevisiae mec2-1 strain, active compounds read high
Method in brief: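 Each compound was tested on mec2-1 yeast, a strain altered in DNA damage repair or cell cycle control. Growth inhibition is reported relative to vehicle.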

[6] = NCI Yeast Anticancer Drug Screen. Data for the rad14 strain (AID 159);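 note: 0% = growth of vehicle-treated control cultures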; conditions: S. cerevisiae rad14 strain growth inhibition, active compounds read high
Method in brief: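 Readout: yeast growth inhibition, referenced to vehicle-only cultures. Strain bears a defined alteration in DNA damage repair.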

[7] = NCI Yeast Anticancer Drug Screen. Data for the sgs1 mgt1 strain (AID 161);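 note: 0% = growth of cultures given vehicle only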; conditions: S. cerevisiae sgs1 mgt1 strain, active compounds read high
Method in brief: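 Mutant yeast exposed to compound; growth scored against vehicle-only wells.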

[8] = NCI Yeast Anticancer Drug Screen. Data for the CLN2oe strain (AID 163);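 note: 0% = growth of vehicle-only control cultures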; conditions: S. cerevisiae CLN2oe strain, active compounds read high
Method in brief: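 First, the altered yeast strain was treated with each compound; second, its growth was measured; finally, inhibition was derived by comparison with vehicle controls.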

[9] = NCI Yeast Anticancer Drug Screen. Data for the cln2 rad14 strain (AID 165);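 note: 0% = growth equal to vehicle treated cultures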; conditions: S. cerevisiae cln2 rad14 strain, active compounds read high
Method in brief: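 Test compounds were added to cln2 rad14 yeast cultures; inhibition of growth was then determined by comparison with vehicle treatment.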

[10] = NCI Yeast Anticancer Drug Screen. Data for the bub3 strain (AID 167); conditions: S. cerevisiae bub3 mutant strain, active compounds read high
Method in brief: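 Part of a panel of yeast mutants defective in DNA damage repair or cell cycle regulation. Each strain is grown with compound, and inhibition is calculated relative to solvent-treated cultures.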

[11] = NCI Yeast Anticancer Drug Screen. Data for the wt2 strain (AID 169);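 note: 0% = growth of vehicle-treated yeast cultures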; conditions: S. cerevisiae wt2 strain growth inhibition, active compounds read high
Method in brief: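 The panel's yeast strains carry defined changes in DNA repair or cell cycle genes. Each strain is grown with compound, and growth loss is scored relative to vehicle.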

[12] = NCI Yeast Anticancer Drug Screen. Data for the mlh1 strain (AID 171);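 note: 0% = growth of vehicle-treated control cultures of the same strain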; conditions: S. cerevisiae mlh1 strain growth inhibition, active compounds read high
Method in brief: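 Inhibition values reflect reduced yeast growth in the presence of compound, referenced to vehicle controls, using a strain chosen for its alteration in DNA repair or cell cycle control.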

[13] = NCI Yeast Anticancer Drug Screen. Data for the sgs1 strain (AID 173);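 note: 0% = growth of vehicle-only control cultures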; conditions: S. cerevisiae sgs1 mutant, active compounds read high
Method in brief: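 Vehicle-treated cultures served as reference for growth inhibition of a yeast strain altered in DNA damage repair or cell cycle control after compound exposure.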

[14] = NCI Yeast Anticancer Drug Screen. Data for the mlh1 rad18 strain (AID 175); conditions: S. cerevisiae mlh1 rad18 strain growth inhibition, active compounds read high
Method in brief: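 Inhibition values reflect reduced growth of mutant yeast versus vehicle-treated controls following compound exposure; the mutations affect DNA damage repair.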

[15] = NCI Yeast Anticancer Drug Screen. Data for the rad18 strain (AID 177); conditions: S. cerevisiae rad18 mutant growth inhibition, active compounds read high
Method in brief: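 Steps: expose repair-mutant yeast to compound; measure growth; express as inhibition relative to vehicle control.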

[16] = NCI Yeast Anticancer Drug Screen. Data for the rad52 strain (AID 147);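 note: 0% = growth of vehicle-treated control cultures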; conditions: S. cerevisiae rad52 mutant growth inhibition, active compounds read high
Method in brief: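 Inhibition of yeast growth, referenced to vehicle controls, was the measured output for a strain with defective DNA damage repair.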

[17] = at 5.0 µM (retest, dose inferred, filed as 0.5)
[18] = at 50.0 µM (retest, dose inferred, filed as 5.0)

Measured: growth inhibition

Cc1ccc(CNc2ccc(Br)cc2)cc1
active: [1]; at 100.0 µM 82% | [3]; at 100.0 µM 92% | [4]; [18] 89% | [4]; at 100.0 µM 82% | [5]; [18] 90% | [5]; at 50.0 µM 76.7% | [5]; at 100.0 µM 93% | [6]; at 33.0 µM 71% | [6]; at 100.0 µM 92% | [7]; [18] 94% | [8]; at 100.0 µM 81% | [9]; [18] 97% | [10]; [18] 94% | [10]; at 100.0 µM 91% | [11]; at 100.0 µM 87% | [12]; at 100.0 µM 85% | [13]; at 100.0 µM 72% | [14]; [18] 77% | [15]; at 100.0 µM 77%
inactive: [1]; at 1.2 µM -29% | [1]; at 3.7 µM -28% | [1]; at 11.0 µM -27% | [1]; at 33.0 µM 24% | [2]; at 1.2 µM -10% | [2]; at 3.7 µM -11% | [2]; at 11.0 µM -4% | [2]; at 33.0 µM 14% | [2]; at 100.0 µM 64% | [3]; at 1.2 µM 16% | [3]; at 3.7 µM 12% | [3]; at 11.0 µM 27% | [3]; at 33.0 µM 69% | [4]; at 1.2 µM 17% | [4]; at 3.7 µM 6% | [4]; [17] 61% | [4]; at 11.0 µM 16% | [4]; at 33.0 µM 67% | [4]; at 50.0 µM 62.8% | [5]; at 1.2 µM 1% | [5]; at 3.7 µM 2% | [5]; [17] 63% | [5]; at 11.0 µM 17% | [5]; at 33.0 µM 66% | [6]; at 1.2 µM -17% | [6]; at 3.7 µM -18% | [6]; at 11.0 µM -2% | [7]; [17] -19% | [8]; at 1.2 µM -9% | [8]; at 3.7 µM 11% | [8]; at 11.0 µM 6% | [8]; at 33.0 µM 34% | [9]; [17] 61% | [10]; at 1.2 µM -7% | [10]; at 3.7 µM 11% | [10]; [17] 32% | [10]; at 11.0 µM 26% | [10]; at 33.0 µM 63% | [11]; at 1.2 µM -31% | [11]; at 3.7 µM -30% | [11]; at 11.0 µM -13% | [11]; at 33.0 µM 35% | [12]; at 1.2 µM -32% | [12]; at 3.7 µM -31% | [12]; at 11.0 µM -21% | [12]; at 33.0 µM 40% | [13]; at 1.2 µM -17% | [13]; at 3.7 µM -17% | [13]; at 11.0 µM -15% | [13]; at 33.0 µM 34% | [14]; [17] 28% | [14]; at 50.0 µM 60.2% | [15]; at 1.2 µM -6% | [15]; at 3.7 µM -15% | [15]; at 11.0 µM -7% | [15]; at 33.0 µM 49%

O=S(=O)(c1cc(Cl)ccc1O)c1cc(Cl)ccc1O
inactive: [16]; at 1.2 µM 24% | [2]; at 1.2 µM -1% | [2]; at 3.7 µM 5% | [2]; at 11.0 µM 12% | [2]; at 33.0 µM 14% | [2]; at 100.0 µM 45% | [3]; at 1.2 µM 15% | [4]; at 1.2 µM 27% | [4]; [17] 52% | [5]; at 1.2 µM 30% | [5]; [17] 35% | [6]; at 1.2 µM 9% | [8]; at 1.2 µM 23% | [9]; [17] 23% | [10]; at 1.2 µM 20% | [10]; [17] 48% | [11]; at 1.2 µM 7% | [12]; at 1.2 µM 21% | [13]; at 1.2 µM 26% | [15]; at 1.2 µM 26%
active: [16]; at 3.7 µM 91% | [16]; at 11.0 µM 99% | [16]; at 33.0 µM 99% | [16]; at 100.0 µM 99% | [3]; at 3.7 µM 92% | [3]; at 11.0 µM 99% | [3]; at 33.0 µM 99% | [3]; at 100.0 µM 99% | [4]; at 3.7 µM 91% | [4]; at 11.0 µM 98% | [4]; at 33.0 µM 97% | [4]; [18] 99% | [4]; at 50.0 µM 99.5% | [4]; at 100.0 µM 99% | [5]; at 3.7 µM 93% | [5]; at 11.0 µM 99% | [5]; at 33.0 µM 98% | [5]; [18] 100% | [5]; at 50.0 µM 99.7% | [5]; at 100.0 µM 100% | [6]; at 3.7 µM 96% | [6]; at 11.0 µM 99% | [6]; at 33.0 µM 99% | [6]; at 100.0 µM 100% | [7]; [17] 75% | [7]; [18] 100% | [7]; at 50.0 µM 99.5% | [8]; at 3.7 µM 89% | [8]; at 11.0 µM 99% | [8]; at 33.0 µM 100% | [8]; at 100.0 µM 99% | [9]; [18] 99% | [9]; at 50.0 µM 98.9% | [10]; at 3.7 µM 91% | [10]; at 11.0 µM 98% | [10]; at 33.0 µM 99% | [10]; [18] 99% | [10]; at 50.0 µM 99.4% | [10]; at 100.0 µM 99% | [11]; at 3.7 µM 85% | [11]; at 11.0 µM 97% | [11]; at 33.0 µM 99% | [11]; at 100.0 µM 100% | [12]; at 3.7 µM 85% | [12]; at 11.0 µM 99% | [12]; at 33.0 µM 99% | [12]; at 100.0 µM 99% | [13]; at 3.7 µM 91% | [13]; at 11.0 µM 99% | [13]; at 33.0 µM 99% | [13]; at 100.0 µM 99% | [14]; [17] 82% | [14]; [18] 99% | [14]; at 50.0 µM 99.7% | [15]; at 3.7 µM 84% | [15]; at 11.0 µM 98% | [15]; at 33.0 µM 99% | [15]; at 100.0 µM 99%
